Measurements from PubChem BioAssay (NCATS).
Inconclusive results are not listed. Where a call stands in place of a potency, no number is given. A number with no mark means an inactive call. Calls of active or inactive are those of the source. Calls follow the shape of the dose curve; as a rule, active = well fitted inhibition curve with a large enough effect; inconclusive = small, poorly fitted or top-dose-only effect; inactive = no such curve, though single readings can be large or run the other way. Where a SMILES comes first, the peptide text is derived from it. The star is where a group is joined. AFC = O=c1cc(C(F)(F)F)c2ccc(N*)cc2o1

Key:
[1] = tested on: Zika virus NS2B-NS3 protease (unlinked complex); test: Primary screen GU Rhodamine qHTS for Zika virus inhibitors: Unlinked NS2B-NS3 protease assay (AID 1347159); details: Recombinant ZIKV NS2B-NS3 protease, Rhodamine110 substrate fluorescence; series mostly up to 107 µM; also: nearly all actives have a fitted effect of over 60% in size
Outline: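 Percent inhibition derives from the 15-min fluorescence change (ex 480, em 540 nm), normalized to no-enzyme and no-inhibitor wells. Reactions contained 25 nM NS2B-NS3 complex and 1.5 microM substrate in 10 mM Tris-HCl pH 8.0.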

[2] = tested on: Zika virus NS2B-NS3 protease (linked construct); test: Primary screen NINDS Rhodamine qHTS for Zika virus inhibitors (AID 1347160); details: purified NS2B-NS3 protease, Rhodamine110 substrate fluorescence; series mostly up to 57.1 µM; also: nearly all actives have a fitted effect of over 55% in size
Outline: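 In 10 mM Tris-HCl pH 8.0 containing 0.01% Tween 20, linked NS2B-NS3 protease (25 nM final) is exposed to test compounds for 15 min. Cleavage of 1.5 microM Rhodamine110 substrate is tracked by fluorescence over 15 min.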
Potency is read from the fitted curve at half-maximal effect.

Compound	Potency [1]	Potency [2]	activity change, negative = inhibition [1]	activity change, negative = inhibition [2]
C/C(=C/CCC(CO)C1CCC2(C)C3CCC4C(C)(C)C(OC5OC(CO)C(O)C(O)C5O)CC(O)C45CC35CCC12C)COC1OC(CO)C(O)C(O)C1O (stereo unspecified)	inactive	inactive	–	–
C=CC1(C)CC2=CCC3C(C)(C(=O)O)CCCC3(C)C2CC1OC(C)=O (stereo unspecified)	inactive	inactive	–	–
C=CC1C(O[C@@H]2O[C@H](CO)[C@@H](O)[C@H](O)[C@H]2O)OC=C(C(=O)OC)C1CC(=O)O (stereo partly specified)	inactive	inactive	–	–
Cc1cc(N2CCCCC2)nc2ccccc12	inactive	inactive	–	–
CC(C)C(C#N)O[C@@H]1O[C@H](CO[C@@H]2OC[C@](O)(CO)[C@H]2O)[C@@H](O)[C@H](O)[C@H]1O (stereo partly specified)	inactive	inactive	–	–
CCCCNC(=O)[C@@H]1Cc2ccccc2N1C(=O)[C@@H](N)CC	inactive	inactive	–	–
CCOC(=O)Nc1nc2ccccc2[nH]1	inactive	inactive	–	–
OC[C@H]1O[C@@H](OCCc2ccc(O)cc2)[C@H](O)[C@@H](O)[C@@H]1O	inactive	inactive	–	–
CC(=O)N[C@@H](CC(C)C)C(=O)N[C@@H](CCC(=O)O)C(=O)N[C@@H](CCC(=O)O)C(=O)N[C@@H](CC(=O)O)C(=O)Nc1ccc2c(C(F)(F)F)cc(=O)oc2c1 (Ac-LEED-{AFC})	inactive	inactive	–	–
C1CCN2CC3C[C@@H](CN4CCCC[C@@H]34)[C@H]2C1	inactive	inactive	–	–
CC(C)(O)c1ccc2c(c1)C(O)CC1C(C)(C(=O)O)CCCC21C (stereo unspecified)	inactive	inactive	–	–
Cc1cc(O)cc(Oc2cc(C)c(C(=O)O)c(O)c2)c1	14.1 µM (active)	17.8 µM (active)	–	–
N[C@@H](CC(=O)N1CCn2c(nnc2C(F)(F)F)C1)Cc1[nH]nc2c(F)c(F)ccc12	inactive	inactive	–	–
O=C(c1ccccn1)c1cnn2c(-c3ccncc3)ccnc12	inactive	inactive	–	–
C[C@@H]1O[C@@H](O[C@H]2[C@H](O[C@H]3CC[C@@]4(C)C(CC[C@]5(C)C4CC=C4C6CC(C)(C)CC[C@]6(C(=O)O[C@@H]6O[C@H](CO[C@@H]7O[C@H](CO)[C@@H](O[C@@H]8O[C@@H](C)[C@H](O)[C@@H](O)[C@H]8O)[C@H](O)[C@H]7O)[C@@H](O)[C@H](O)[C@H]6O)CC[C@]45C)[C@]3(C)CO)OC[C@H](O)[C@@H]2O)[C@H](O)[C@H](O)[C@H]1O (stereo partly specified)	–	–	20.6% [at 19.1 µM]	37.8% [at 10.7 µM]
C=C1CC[C@@H]2[C@](C)(CC[C@H](O)[C@@]2(C)CCC=C(C)C)[C@@H]1Cc1c[nH]c2ccccc12	inactive	inactive	–	–
O=S(=O)(Nc1ccc(C(O)(C(F)(F)F)C(F)(F)F)cc1)c1cccs1	inactive	inactive	–	–
C[C@H](NCc1ccc(OCc2ccccc2F)cc1)C(N)=O	inactive	inactive	–	–
C[C@@H]1CC[C@]2(C(=O)O)CC[C@]3(C)C(=CCC4[C@]5(C)C(CC[C@]43C)C(C)(C)[C@@H](O)[C@H](O)[C@@H]5O)C2[C@]1(C)O (stereo partly specified)	inactive	inactive	–	–
COC(=O)C1=COC(O[C@@H]2O[C@H](CO)[C@@H](O)[C@H](O)[C@H]2O)/C(=C\COC(=O)c2ccc(OC3OC(CO)C(O)C(O)C3O)c(OC)c2)C1CC(=O)OCCc1ccc(O)cc1 (stereo partly specified)	inactive	inactive	–	–
N#Cc1ccnc(N2C(=O)CC[C@H]2C(=O)N(c2cncc(F)c2)[C@H](C(=O)NC2CC(F)(F)C2)c2ccccc2Cl)c1	inactive	inactive	–	–
C/C=C(\C)C(=O)OC[C@H]1O[C@H](O[C@H]2O[C@H](CO)[C@@H](OC(=O)/C(C)=C/C)[C@H](O)[C@H]2O[C@@H]2O[C@H](CO)[C@@H](O)[C@H](O)[C@H]2O)[C@H](O[C@@H]2O[C@H](CO)[C@@H](O)[C@H](O)[C@H]2O)[C@@H](O)[C@@H]1O	inactive	inactive	–	–
COc1cc(COC2OC(CO)C(O)C(O)C2O)cc(OC)c1O (stereo unspecified)	inactive	inactive	–	–
COc1ccc(C)c2sc(NC(=O)c3ccncc3)nc12	inactive	inactive	–	–
CC(NC(=O)CC(=O)O)c1nc2ccccc2c(=O)[nH]1 (stereo unspecified)	44.7 µM (active)	25.1 µM (active)	–	–
CCC(=O)O[C@]1(C(=O)CCl)[C@@H](C)C[C@H]2[C@@H]3C[C@H](F)C4=CC(=O)C=C[C@]4(C)[C@@]3(F)[C@@H](O)C[C@@]21C	inactive	inactive	–	–
C=CCc1ccc(O[C@@H]2O[C@H](CO)[C@@H](O)[C@H](O)[C@H]2O)c(OC)c1	12.6 µM (active)	inactive	–	–

Compound	Potency [1]	Potency [2]	activity change, negative = inhibition [1]	activity change, negative = inhibition [2]
CC(C)CC1(C(=O)OCc2ccc(O[C@@H]3O[C@H](CO)[C@@H](O)[C@H](O)[C@H]3O)cc2)CC(=O)OC(C(=O)O)CC(=O)OCC2OC(O1)C(OC(=O)/C=C/c1ccc(O)cc1)C(O)C2O (stereo partly specified)	inactive	inactive	–	–
O=C1N(CC2CCCCN2)CCN1c1ccccc1 (stereo unspecified)	inactive	inactive	–	–
C[C@@H]1O[C@@H](O[C@@H]2[C@@H](O)[C@H](O[C@@H]3[C@@H](O)[C@@H](O)[C@H](O[C@H]4[C@H](OC(=O)[C@]56CCC(C)(C)C[C@H]5C5=CCC7[C@@]8(C)C[C@H](O)[C@H](O[C@@H]9O[C@@H](C)[C@H](O)[C@@H](O)[C@H]9O)[C@@](C)(CO)C8CC[C@@]7(C)[C@]5(C)C[C@H]6O)O[C@H](C)[C@H](O)[C@@H]4O)O[C@H]3C)OC[C@H]2O)[C@H](O)[C@H](O)[C@H]1O (stereo partly specified)	–	–	-9.55% [at 19.1 µM]	4.29% [at 10.7 µM]
CC(=O)NC(CCC(=O)O)C(=O)NCCc1ccc(O)cc1 (stereo unspecified)	inactive	inactive	–	–
CN1C(=O)N[C@@H](Cc2c[nH]c3c(Cl)cccc23)C1=O	inactive	inactive	–	–
C[C@@H]1O[C@@H](O[C@H]2[C@H](OC(=O)[C@]34CCC(C)(C)C[C@H]3C3=CCC5[C@@]6(C)C[C@H](O)[C@H](O[C@@H]7O[C@H](CO[C@@H]8OC[C@H](O)[C@H](O)[C@H]8O)[C@@H](O)[C@H](O)[C@H]7O)C(C)(C)C6CC[C@@]5(C)[C@]3(C)C[C@H]4O)OC[C@@H](O)[C@@H]2O)[C@H](O)[C@H](O[C@@H]2OC[C@](O)(CO)[C@H]2O)[C@H]1O[C@@H]1OC[C@H](O)[C@H](O[C@@H]2OC[C@@H](O)[C@H](O)[C@H]2O)[C@H]1O (stereo partly specified)	–	–	12.7% [at 19.1 µM]	22.5% [at 10.7 µM]
COC(=O)C1=C[C@@H](O)[C@@H](O)[C@H](O[C@@H]2O[C@H](COC(=O)/C=C/c3ccccc3)[C@@H](O)[C@H](O)[C@H]2O)C1	inactive	inactive	–	–
COC1CC(OC2CCC3(C)C(=CCC4C3CCC3(C)C(C(C)O)CCC43O)C2)OC(C)C1OC1OC(C)C(OC2OC(COC3OC(COC4OC(CO)C(O)C(O)C4O)C(O)C(O)C3O)C(O)C(O)C2O)C(OC)C1O (stereo unspecified)	inactive	inactive	–	–
CCC(C)C(=O)O[C@@H]1[C@@H](O)[C@@H](O[C@H]2O[C@H](CO)[C@@H](O)[C@H](O)[C@H]2O)O[C@H](CO)[C@H]1O (stereo partly specified)	inactive	inactive	–	–
C=CC(C)(C)C1(CC2NC(=O)C3CCCN3C2=O)C(=O)Nc2cc3c(cc21)C=CC(C)(C)O3 (stereo unspecified)	inactive	inactive	–	–
CC[C@H]1OC(=O)[C@H](C)[C@@H](O[C@H]2C[C@@](C)(OC)[C@@H](O)[C@H](C)O2)[C@H](C)[C@@H](O[C@@H]2O[C@H](C)C[C@H](N(C)C)[C@H]2O)[C@@](C)(O)C[C@@H](C)[C@@H]2N[C@@H](COCCOC)OC([C@H]2C)[C@]1(C)O	inactive	inactive	–	–
CCCCCCc1cccc(NC(=O)[C@H](N)CCP(=O)(O)O)c1	inactive	inactive	–	–
C#Cc1cnc2[nH]c(=O)n(C(CC)CC)c2n1	inactive	inactive	–	–
O=C(/C=C/c1ccc(O)cc1)OC[C@H]1O[C@@H](OC(=O)/C=C/c2ccccc2)[C@H](O)[C@@H](O)[C@@H]1O	inactive	inactive	–	–
C[C@@H](Nc1cc(NS(=O)(=O)N2CCC2)nc(SCc2cccc(F)c2F)n1)[C@@H](O)CO	inactive	inactive	–	–
NC1CCC(N[C@@H]2C[C@H]2c2ccccc2)CC1 (stereo partly specified)	inactive	inactive	–	–
COc1ncc(-c2ccc3c(Nc4cc(Oc5cc(F)cc(F)c5)cc(C(=O)O)c4)c(S(=O)(=O)NC4CC4)cnc3c2)c(OC)n1	8.91 µM (active)	14.1 µM (active)	–	–
C=C1CC[C@H]2[C@@](C)(CCC[C@@]2(C)C(=O)O)[C@@H]1CCC(C)CCO (stereo partly specified)	inactive	inactive	–	–
COC1CC(=O)CCC(C)OC(=O)CC1O (stereo unspecified)	inactive	inactive	–	–
COc1ccccc1-n1c(SCC(=O)Nc2nc3ccc(C)cc3s2)nc2c(c1=O)SCC2	inactive	inactive	–	–
CC1(C)CC[C@]2(C(=O)O)CC[C@]3(C)C(=CCC4[C@@]5(C)CC[C@H](O[C@@H]6O[C@H](C(=O)O)[C@@H](O)[C@H](O)[C@H]6O)C(C)(CO)C5CC[C@]43C)C2C1 (stereo partly specified)	inactive	inactive	–	–
CC1=CC(=O)CC(C)(C)C1(O)CCC(C)O (stereo unspecified)	inactive	inactive	–	–
CC1(C)CC(=O)N(CCCCN2CCN(c3ncccn3)CC2)C(=O)C1	inactive	inactive	–	–
COc1cc(/C=C/C(=O)OC[C@H]2O[C@H](O[C@]3(CO)O[C@H](CO)[C@@H](O)[C@@H]3O)[C@H](O)[C@@H](O)[C@@H]2O)cc(OC)c1O	inactive	inactive	–	–
CC1(CO)CC[C@]2(C(=O)O[C@@H]3O[C@H](CO)[C@@H](O)[C@H](O)[C@H]3O)CC[C@]3(C)C(=CCC4[C@@]5(C)CC[C@H](O[C@@H]6O[C@H](C(=O)O)[C@@H](O)[C@H](O)[C@H]6O)C(C)(C)C5CC[C@]43C)C2C1 (stereo partly specified)	inactive	inactive	–	–
CCCC(N[C@@H](C)C(=O)N1[C@H](C(=O)O)C[C@@H]2CCCC[C@@H]21)C(=O)OCC (stereo partly specified)	inactive	inactive	–	–
